An excerpt weighted towards active compounds, which were near 3.1% of everything screened.
BoNT F protease – inhibitors of Botulinum neurotoxin F light chain protease. Multiplex microsphere protease cleavage assay, flow cytometry. inhibition, % at 10 µM. 360,000 compounds, 0.22% hits. AID 588497; in the data active = inhibition above about 35%, passing the limit was not always enough; inconclusive = no clear call, values can overlap the other calls
Anthrax LF prot – inhibitors of Bacillus anthracis lethal factor protease | P15917 | multiplex microsphere protease cleavage assay, LF | inhibition, % at 10 µM | 360,000 compounds, 0.12% hits | AID 588501
Target sequence (P15917 whole entry, looked up): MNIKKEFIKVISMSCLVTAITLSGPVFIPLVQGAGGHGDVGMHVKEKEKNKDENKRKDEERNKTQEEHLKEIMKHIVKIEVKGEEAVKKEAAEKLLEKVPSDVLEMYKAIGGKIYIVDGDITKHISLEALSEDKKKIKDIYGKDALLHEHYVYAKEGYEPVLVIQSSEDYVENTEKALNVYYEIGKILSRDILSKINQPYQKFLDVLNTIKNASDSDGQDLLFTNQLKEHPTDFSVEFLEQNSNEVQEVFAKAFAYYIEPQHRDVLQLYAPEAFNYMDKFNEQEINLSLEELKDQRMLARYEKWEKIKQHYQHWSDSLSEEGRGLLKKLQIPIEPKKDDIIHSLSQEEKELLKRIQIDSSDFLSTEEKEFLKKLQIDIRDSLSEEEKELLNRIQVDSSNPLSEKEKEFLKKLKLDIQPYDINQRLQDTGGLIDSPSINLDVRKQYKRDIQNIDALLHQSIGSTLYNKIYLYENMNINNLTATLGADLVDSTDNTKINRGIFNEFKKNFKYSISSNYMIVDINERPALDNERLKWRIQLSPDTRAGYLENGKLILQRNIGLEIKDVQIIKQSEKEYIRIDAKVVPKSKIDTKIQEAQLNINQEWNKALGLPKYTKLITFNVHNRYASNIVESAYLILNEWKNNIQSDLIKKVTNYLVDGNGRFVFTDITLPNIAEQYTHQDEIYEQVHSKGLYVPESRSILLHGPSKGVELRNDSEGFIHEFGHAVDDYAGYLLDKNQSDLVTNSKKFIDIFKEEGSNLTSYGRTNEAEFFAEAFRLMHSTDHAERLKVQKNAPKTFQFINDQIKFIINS
BoNT-A LC inh2 – BoNT A light chain protease inhibition | inhibition, % at 10 µM | AID 588499 | multiplex microsphere protease substrate cleavage, flow cytometry | 360,000 compounds, 0.17% hits
Autofluor counter – compound fluorescence in toxin protease inhibitor counterscreen | compound autofluorescence counterscreen, microsphere flow cytometry; active compounds read high | fluorescence intensity (no concentration beside the values) | 360,000 compounds, 3.1% hits; in the data active = fluorescence intensity above about 16000; inconclusive = no clear call, values can overlap the other calls
PriA SSB inh – K. pneumoniae PriA-SSBct interaction inhibition. AlphaScreen SSBct-PriA binding, biotinylated peptide. inhibition, % at 33 µM. 430,000 compounds, 0.6% hits; in the data active = inhibition mostly above about 37%, no sharp cut-off; inactive = mostly below about 20%
Numbers stand for hits. Rule as the data show it, unless noted: active = inhibition above about 30%; inconclusive = no clear call, values can overlap the other calls; inactive = below that.

Screening CSC[C@@](C)(O)CNC(=O)C(=O)Nc1cccc(N2CCCCC2=O)c1 returned PriA SSB inh inactive.
For Clc1ccc(CSc2nnc(-c3ccccn3)n2Cc2ccco2)c(Cl)c1 the results were BoNT F protease inactive, Anthrax LF prot inactive, BoNT-A LC inh2 inactive, Autofluor counter inactive and PriA SSB inh 49.
For CCN1CCN(C(=O)c2ccc3c(=O)n(Cc4ccccc4OC)c(=S)[nH]c3c2)CC1 the results were BoNT F protease inactive, Anthrax LF prot inactive, BoNT-A LC inh2 inactive, Autofluor counter 18735 and PriA SSB inh inactive.
For CC1(C(=O)O)COC(c2ccc([N+](=O)[O-])cc2)OC1 (configuration not stated) the results were BoNT F protease inactive, Anthrax LF prot inactive, BoNT-A LC inh2 inactive, Autofluor counter 16243 and PriA SSB inh inactive.
Screening Cc1ccc(C)c(-n2c(-c3csc(C)c3)n[nH]c2=S)c1 returned BoNT F protease inactive, Anthrax LF prot inactive, BoNT-A LC inh2 inactive, Autofluor counter inactive and PriA SSB inh inactive.
CC(C)C1Cc2c(C#N)c(N)sc(=S)c2CO1 (configuration not stated) was read as BoNT F protease inactive, Anthrax LF prot 47, BoNT-A LC inh2 72, Autofluor counter inactive and PriA SSB inh inactive.
For O=C(NCc1cccs1)c1cc(-c2ccccc2)on1 the results were BoNT F protease inactive, Anthrax LF prot inactive, BoNT-A LC inh2 inactive, Autofluor counter inactive and PriA SSB inh inactive.
`COc1ccc(NC(=O)NCc2ccccn2)cc1OC` gave BoNT F protease inactive, Anthrax LF prot inactive, BoNT-A LC inh2 inactive, Autofluor counter 19081 and PriA SSB inh inactive.
`Cc1scc(-c2n[nH]c(=S)n2C(C)c2ccccc2)c1C` (configuration not stated) gave BoNT F protease inactive, Anthrax LF prot inactive, BoNT-A LC inh2 inactive, Autofluor counter inactive and PriA SSB inh inactive.
Screening CCCOc1ccc(-n2nnc(C(=O)N3CCOCC3)c2C)cc1 returned PriA SSB inh inactive.
CN(C)CCN1C(=O)C(=O)/C(=C(/O)c2ccc(F)cc2)C1c1ccccc1F (configuration not stated) was read as BoNT F protease inactive, Anthrax LF prot inactive, BoNT-A LC inh2 inactive and Autofluor counter 22555.
Screening O=c1c2ccccc2nc(-c2ccco2)n1Cc1ccccc1 returned BoNT F protease inactive, Anthrax LF prot inactive, BoNT-A LC inh2 inactive, Autofluor counter inactive and PriA SSB inh inactive.
For CCN(c1ccc(NC(=O)COC(=O)c2cc3ccccc3oc2=O)cc1)C(C)C the results were BoNT F protease inactive, Anthrax LF prot inactive, BoNT-A LC inh2 inactive, Autofluor counter inactive and PriA SSB inh 54.1.
Screening Cc1ccccc1CN1CCN(Cc2ccccc2C(F)(F)F)CC1 returned BoNT F protease inactive, Anthrax LF prot inactive, BoNT-A LC inh2 inconclusive, Autofluor counter 20858 and PriA SSB inh inactive.
O=C(Nc1ccc2c(c1)OCO2)c1cccc(S(=O)(=O)N2CCOCC2)c1 was read as BoNT F protease inactive, Anthrax LF prot inactive, BoNT-A LC inh2 inactive, Autofluor counter inactive and PriA SSB inh inactive.
Cc1nc(C(=O)N2CCC[C@H](Cc3nc(-c4ccsc4)no3)C2)cs1 was read as PriA SSB inh inactive.
For O=C(CCS(=O)(=O)c1ccc(Cl)cc1)Nc1nnc(CSc2ccccc2)o1 the results were PriA SSB inh inactive.
For Cc1cccc(CN(C)CCc2ccccn2)c1 the results were BoNT F protease inactive, Anthrax LF prot inactive, BoNT-A LC inh2 inactive, Autofluor counter 16809 and PriA SSB inh inactive.
N#C/C(C(N)=O)=C1\Oc2c(cc(O)cc2-c2ccc(Cl)c(Cl)c2)S1 was read as PriA SSB inh inactive.
For COc1ccc(OCc2nc(C#N)c(N3CCCCCC3)o2)cc1 the results were PriA SSB inh 102.
`COc1ccccc1NC(=O)NCCn1ccnc1-c1cnccn1` gave PriA SSB inh inactive.
Screening Cc1noc(C)c1C(=O)Nc1ccc(Cl)cc1C(F)(F)F returned BoNT F protease inactive, Anthrax LF prot inactive, BoNT-A LC inh2 inactive, Autofluor counter 23519 and PriA SSB inh inactive.
CCOc1ccc2ccccc2c1C(=O)NCc1cc(C)oc1C was read as PriA SSB inh inactive.
Screening COC(=O)c1ccccc1S(=O)(=O)N(Cc1ccco1)Cc1cc2cc(OC)ccc2[nH]c1=O returned BoNT F protease inactive, Anthrax LF prot inactive, BoNT-A LC inh2 inactive, Autofluor counter 22912 and PriA SSB inh inactive.
C=CCOCC(O)Cn1c(NCc2ccco2)nc2c1c(=O)[nH]c(=O)n2C (configuration not stated) was read as PriA SSB inh 67.0.
For CCCN1CCCc2cc(CCNS(=O)(=O)c3ccc(OC)c(OC)c3)ccc21 the results were PriA SSB inh 67.
Screening CN(C)S(=O)(=O)c1cccc(NC(=S)Nc2cc(Cl)cc(Cl)c2)c1 returned BoNT F protease inactive, Anthrax LF prot inactive, BoNT-A LC inh2 inconclusive, Autofluor counter 23036 and PriA SSB inh inactive.
O=C(c1ccccc1C(F)(F)F)N1CCN(c2ccc(-c3cccs3)nn2)CC1 was read as PriA SSB inh inactive.
O=C(c1ncn[nH]1)N1CCC(Cc2n[nH]c(=O)n2-c2ccccc2F)CC1 was read as PriA SSB inh inactive.
Screening FC(F)(F)/C(=N\P(=S)(N1CCOCC1)N1CCOCC1)N1CCOCC1 returned BoNT F protease inactive, Anthrax LF prot inactive, BoNT-A LC inh2 inconclusive and Autofluor counter 17852.
Screening COc1ccc(C2CC(c3cccc([N+](=O)[O-])c3)=NN2/C(C)=C/C(C)=O)cc1 (configuration not stated) returned BoNT F protease 77.0, Anthrax LF prot inactive, BoNT-A LC inh2 inactive and Autofluor counter 54573.
`COc1ccc(N2C(=O)CC(N3CCN(c4ccc(Cl)cc4)CC3)C2=O)cc1` (configuration not stated) gave BoNT F protease inactive, Anthrax LF prot inactive, BoNT-A LC inh2 inactive, Autofluor counter inactive and PriA SSB inh inactive.
`OC(c1ccccn1)(c1ccccn1)c1ccccn1` gave BoNT F protease inactive, Anthrax LF prot inactive, BoNT-A LC inh2 inactive, Autofluor counter inactive and PriA SSB inh 79.2.
`Cn1ccc(C(=O)N(Cc2ccccn2)c2nc3ccccc3s2)n1` gave PriA SSB inh inactive.
`CC(O)c1ccc(-n2cnnn2)cc1` (configuration not stated) gave BoNT F protease inactive, Anthrax LF prot inactive, BoNT-A LC inh2 inactive, Autofluor counter inactive and PriA SSB inh inactive.

Screening data: PubChem BioAssay, several laboratories
